Data taken from PubChem BioAssay (Tox21).
Values joined by “and” are separate entries in the source; they are usually repeats but may differ in a detail not shown here. Identical values can stand only once. Records with an inconclusive call do not appear. Where a call stands in place of a potency, no number is given. Active and inactive are the calls of the source. Unless noted, calls come from the whole dose curve; as a rule, active = well fitted curve in the direction sought with a large enough effect in the repeat runs; inconclusive = weak or mixed curves; inactive = no such curve, though single readings can be large; an effect the other way counts as inactive or inconclusive.

Tests used:
[1] = target: Acetylcholinesterase (Homo sapiens) (UniProt P22303); assay: Acetylcholinesterase (AChE) small molecule antagonists: enzyme-based qHTS assay (AID 1347397; calls by dose curve; note: nearly all actives have a fitted effect of over 55% in size); settings: Potency: AChE enzyme activity inhibition
How it was run: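 Colorimetric DTNB read-out of thiocholine released from acetylthiocholine by recombinant human AChE (50 mU/mL as dispensed). Compounds were preincubated 30 min at RT before substrate/DTNB addition, with a 10 min RT reaction.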

[2] = target: Acetylcholinesterase (Homo sapiens) (UniProt P22303); assay: Acetylcholinesterase (AChE) small molecule antagonists: fluorescence cell-based qHTS assay (AID 1347398; calls by dose curve; note: nearly all actives have a fitted effect of over 50% in size); settings: Potency: AChE activity
How it was run: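 SH-SY5Y, 2,000 cells/well, attached overnight; cmpd 30 min 37 C; acetylthiocholine/Thiolite Green cocktail 40 min RT; fluorescence Ex/Em 490/520 nm.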

[3] = target: Acetylcholinesterase (Homo sapiens) (UniProt P22303); assay: Acetylcholinesterase (AChE) small molecule antagonists: enzyme-based qHTS assay with human liver microsomes (AID 1347399; calls by dose curve; note: nearly all actives have a fitted effect of over 60% in size); settings: Potency: qHTS inhibition
How it was run: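 Recombinant human AChE (50 mU/mL in the enzyme mix) and human liver microsomes (0.25 mg/mL final) were preincubated with compound and NADPH (0.25 mg/mL final) for 30 min at 37 C. Acetylthiocholine/DTNB was then added; thiocholine was read colorimetrically after 10 min at room temperature.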

[4] = target: Cytochrome P450 2C19 (Homo sapiens) (UniProt P33261); assay: Cytochrome P450 Family 2 Subfamily C Member 19 (CYP2C19) small molecule antagonists: luciferase reporter qHTS assay (AID 1671197); note: nearly all actives have a fitted effect of over 65% in size
How it was run: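 Light output is proportional to CYP2C19 activity: proluciferin substrate is converted to luciferin, then detected by a luciferin detection reagent that also stops the 1 h, 37C NADPH-driven reaction. Ketoconazole serves as positive control.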

[5] = target: Cytochrome P450 2C9 (Homo sapiens) (UniProt P11712); assay: Cytochrome P450 Family 2 Subfamily C Member 9 (CYP2C9) small molecule antagonists: luciferase reporter qHTS assay (AID 1671198); note: nearly all actives have a fitted effect of over 50% in size
How it was run: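 P450-Glo proluciferin substrate with CYP2C9 enzyme; 10 min RT preincubation, then NADPH regeneration 1 h at 37C; luciferin detection reagent 20 min RT, luminescence in relative luminescence units.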

[6] = target: Voltage-gated inwardly rectifying potassium channel KCNH2 (Homo sapiens) (UniProt Q12809); assay: Human Ether-a-go-go-Related Gene (hERG) channel small molecule antagonists: fluorescence cell-based qHTS assay (AID 1671200); note: nearly all actives have a fitted effect of over 50% in size
How it was run: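 Read-out: thallium influx as a surrogate for potassium, tracked as fluorescence (480 nm ex/540 nm em) every second for 2 min after Stimulus Buffer addition in dye-loaded hERG-U2OS cells.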

[7] = target: Cytochrome P450 3A4 (Homo sapiens) (UniProt P08684); assay: Cytochrome P450 Family 3 Subfamily A Member 4 (CYP3A4) small molecule antagonists: luciferase reporter qHTS assay (AID 1671201); note: nearly all actives have a fitted effect of over 50% in size
How it was run: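 Luminescent readout (RLU) proportional to CYP3A4 activity, from luciferin generated off a proluciferin substrate. Enzyme–substrate mix plus compound 10 min at room temp, NADPH regeneration 1 h, detection reagent 20 min.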

[8] = target: Cytochrome P450 2D6 (Homo sapiens) (UniProt P10635); assay: Cytochrome P450 Family 2 Subfamily D Member 6 (CYP2D6) small molecule antagonists: luciferase reporter qHTS assay (AID 1671196); note: nearly all actives have a fitted effect of over 50% in size
How it was run: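 CYP2D6 activity was followed as luminescence from its luciferin product after a 1 h NADPH-driven reaction at room temperature. Enzyme-substrate mix and compound were pre-incubated for 10 min, and the signal was read 20 min after adding detection reagent.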

[9] = target: Cytochrome P450 1A2 (Homo sapiens) (UniProt P05177); assay: Cytochrome P450 Family 1 Subfamily A Member 2 (CYP1A2) small molecule antagonists: luciferase reporter qHTS assay (AID 1671199); note: nearly all actives have a fitted effect of over 50% in size
How it was run: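 Luminescence from luciferin formed by CYP1A2 from a proluciferin substrate, read 20 min after detection reagent. Compound was pre-incubated 10 min with enzyme-substrate, and reaction started with NADPH regeneration solution for 1 h at room temperature; furafylline control.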
Potency is the fitted concentration of half-maximal effect.

Voltage-gated inwardly rectifying potassium channel KCNH2 (Homo sapiens), sequence (Q12809 whole entry, looked up): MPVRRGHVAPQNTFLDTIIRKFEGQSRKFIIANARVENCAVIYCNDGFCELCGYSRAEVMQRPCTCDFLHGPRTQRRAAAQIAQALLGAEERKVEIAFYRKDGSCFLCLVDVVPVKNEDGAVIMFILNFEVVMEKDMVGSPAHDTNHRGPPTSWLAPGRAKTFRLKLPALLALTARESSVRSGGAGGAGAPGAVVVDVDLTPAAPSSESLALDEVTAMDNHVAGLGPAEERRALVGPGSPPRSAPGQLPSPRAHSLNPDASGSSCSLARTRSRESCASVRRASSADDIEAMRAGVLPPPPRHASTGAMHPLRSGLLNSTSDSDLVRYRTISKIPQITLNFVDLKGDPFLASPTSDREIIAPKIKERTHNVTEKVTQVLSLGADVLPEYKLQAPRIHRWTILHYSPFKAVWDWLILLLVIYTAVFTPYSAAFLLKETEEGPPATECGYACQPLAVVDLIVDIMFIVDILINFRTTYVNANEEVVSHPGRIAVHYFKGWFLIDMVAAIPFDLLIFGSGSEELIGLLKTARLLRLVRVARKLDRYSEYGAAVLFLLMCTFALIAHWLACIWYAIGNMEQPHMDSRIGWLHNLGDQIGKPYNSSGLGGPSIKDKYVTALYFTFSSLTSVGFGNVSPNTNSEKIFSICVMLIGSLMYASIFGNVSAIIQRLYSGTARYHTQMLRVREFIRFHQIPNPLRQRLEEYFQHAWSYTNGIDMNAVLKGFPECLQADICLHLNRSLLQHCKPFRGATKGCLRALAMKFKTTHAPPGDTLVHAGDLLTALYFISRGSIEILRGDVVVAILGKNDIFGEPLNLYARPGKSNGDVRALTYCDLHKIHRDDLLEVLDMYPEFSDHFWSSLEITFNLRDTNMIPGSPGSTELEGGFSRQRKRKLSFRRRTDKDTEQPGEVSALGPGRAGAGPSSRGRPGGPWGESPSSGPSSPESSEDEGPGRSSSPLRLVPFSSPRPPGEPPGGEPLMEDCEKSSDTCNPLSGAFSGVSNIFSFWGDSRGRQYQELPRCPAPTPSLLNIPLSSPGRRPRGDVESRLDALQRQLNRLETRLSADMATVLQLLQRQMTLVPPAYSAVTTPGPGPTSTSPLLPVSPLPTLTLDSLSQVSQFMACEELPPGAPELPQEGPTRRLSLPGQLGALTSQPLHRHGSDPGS
Cytochrome P450 3A4 (Homo sapiens), sequence (P08684 whole entry, looked up): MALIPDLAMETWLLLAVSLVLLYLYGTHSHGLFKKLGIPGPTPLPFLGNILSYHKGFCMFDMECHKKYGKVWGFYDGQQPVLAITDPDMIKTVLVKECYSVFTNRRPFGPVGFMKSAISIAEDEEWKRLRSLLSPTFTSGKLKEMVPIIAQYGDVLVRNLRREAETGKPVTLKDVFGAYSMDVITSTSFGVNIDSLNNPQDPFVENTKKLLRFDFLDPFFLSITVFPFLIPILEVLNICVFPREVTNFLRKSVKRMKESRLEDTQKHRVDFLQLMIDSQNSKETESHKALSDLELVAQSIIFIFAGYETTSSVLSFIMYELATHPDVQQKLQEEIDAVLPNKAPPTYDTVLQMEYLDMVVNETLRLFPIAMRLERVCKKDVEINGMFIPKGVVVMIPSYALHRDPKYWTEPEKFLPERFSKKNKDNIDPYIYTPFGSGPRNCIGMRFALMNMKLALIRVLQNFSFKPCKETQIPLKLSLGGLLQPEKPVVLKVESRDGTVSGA
Cytochrome P450 2C9 (Homo sapiens), sequence (P11712 whole entry, looked up): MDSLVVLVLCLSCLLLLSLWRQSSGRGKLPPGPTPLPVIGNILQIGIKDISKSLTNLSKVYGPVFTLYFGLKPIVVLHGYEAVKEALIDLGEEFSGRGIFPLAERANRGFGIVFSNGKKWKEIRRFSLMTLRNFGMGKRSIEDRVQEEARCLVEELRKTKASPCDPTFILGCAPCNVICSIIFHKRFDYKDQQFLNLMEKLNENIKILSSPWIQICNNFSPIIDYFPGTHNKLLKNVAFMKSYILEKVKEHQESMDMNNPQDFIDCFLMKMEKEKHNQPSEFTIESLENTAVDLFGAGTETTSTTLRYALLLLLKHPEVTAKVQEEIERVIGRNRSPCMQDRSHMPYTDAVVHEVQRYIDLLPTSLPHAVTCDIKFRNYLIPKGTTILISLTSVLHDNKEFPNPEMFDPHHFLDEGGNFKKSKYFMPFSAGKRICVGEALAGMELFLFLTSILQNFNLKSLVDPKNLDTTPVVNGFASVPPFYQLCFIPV
Cytochrome P450 2C19 (Homo sapiens), sequence (P33261 whole entry, looked up): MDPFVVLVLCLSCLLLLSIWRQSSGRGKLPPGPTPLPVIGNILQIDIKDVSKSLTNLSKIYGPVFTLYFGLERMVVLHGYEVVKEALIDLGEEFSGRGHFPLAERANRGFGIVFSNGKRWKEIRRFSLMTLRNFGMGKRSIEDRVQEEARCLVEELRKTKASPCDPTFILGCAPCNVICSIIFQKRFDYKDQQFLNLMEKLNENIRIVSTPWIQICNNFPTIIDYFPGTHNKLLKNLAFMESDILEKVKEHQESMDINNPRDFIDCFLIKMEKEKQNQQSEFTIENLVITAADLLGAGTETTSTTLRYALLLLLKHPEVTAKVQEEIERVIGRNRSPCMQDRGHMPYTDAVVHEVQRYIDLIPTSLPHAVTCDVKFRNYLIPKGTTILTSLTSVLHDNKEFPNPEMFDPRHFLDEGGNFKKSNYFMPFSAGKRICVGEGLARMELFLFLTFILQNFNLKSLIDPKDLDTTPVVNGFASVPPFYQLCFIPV
Cytochrome P450 1A2 (Homo sapiens), sequence (P05177 whole entry, looked up): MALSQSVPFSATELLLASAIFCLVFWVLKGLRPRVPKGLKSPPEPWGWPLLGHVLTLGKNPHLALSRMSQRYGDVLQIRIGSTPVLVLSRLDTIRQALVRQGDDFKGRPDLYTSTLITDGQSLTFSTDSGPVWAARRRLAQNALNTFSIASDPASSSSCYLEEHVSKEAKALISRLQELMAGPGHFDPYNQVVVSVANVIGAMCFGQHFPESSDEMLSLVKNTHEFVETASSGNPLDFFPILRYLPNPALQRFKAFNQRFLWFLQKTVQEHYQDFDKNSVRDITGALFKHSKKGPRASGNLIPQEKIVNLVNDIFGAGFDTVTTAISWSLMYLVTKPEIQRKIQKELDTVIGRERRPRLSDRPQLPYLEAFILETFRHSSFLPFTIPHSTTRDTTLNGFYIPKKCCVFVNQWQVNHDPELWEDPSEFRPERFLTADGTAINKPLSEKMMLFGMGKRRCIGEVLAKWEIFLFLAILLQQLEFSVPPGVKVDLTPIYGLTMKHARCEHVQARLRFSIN
Cytochrome P450 2D6 (Homo sapiens), sequence (P10635 whole entry, looked up): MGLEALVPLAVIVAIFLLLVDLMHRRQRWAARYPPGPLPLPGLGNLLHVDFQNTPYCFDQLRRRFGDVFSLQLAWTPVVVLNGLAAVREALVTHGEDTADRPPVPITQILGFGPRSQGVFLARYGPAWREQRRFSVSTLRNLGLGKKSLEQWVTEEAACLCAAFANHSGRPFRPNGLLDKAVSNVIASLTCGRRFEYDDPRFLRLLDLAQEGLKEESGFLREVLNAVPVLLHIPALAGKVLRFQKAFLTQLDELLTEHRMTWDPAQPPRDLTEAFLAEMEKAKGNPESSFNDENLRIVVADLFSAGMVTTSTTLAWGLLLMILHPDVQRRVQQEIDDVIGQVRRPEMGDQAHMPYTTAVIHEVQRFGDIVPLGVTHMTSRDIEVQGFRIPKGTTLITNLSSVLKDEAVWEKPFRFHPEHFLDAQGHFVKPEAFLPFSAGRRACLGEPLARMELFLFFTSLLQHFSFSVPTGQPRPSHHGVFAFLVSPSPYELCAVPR
Acetylcholinesterase (Homo sapiens), sequence (P22303 whole entry, looked up): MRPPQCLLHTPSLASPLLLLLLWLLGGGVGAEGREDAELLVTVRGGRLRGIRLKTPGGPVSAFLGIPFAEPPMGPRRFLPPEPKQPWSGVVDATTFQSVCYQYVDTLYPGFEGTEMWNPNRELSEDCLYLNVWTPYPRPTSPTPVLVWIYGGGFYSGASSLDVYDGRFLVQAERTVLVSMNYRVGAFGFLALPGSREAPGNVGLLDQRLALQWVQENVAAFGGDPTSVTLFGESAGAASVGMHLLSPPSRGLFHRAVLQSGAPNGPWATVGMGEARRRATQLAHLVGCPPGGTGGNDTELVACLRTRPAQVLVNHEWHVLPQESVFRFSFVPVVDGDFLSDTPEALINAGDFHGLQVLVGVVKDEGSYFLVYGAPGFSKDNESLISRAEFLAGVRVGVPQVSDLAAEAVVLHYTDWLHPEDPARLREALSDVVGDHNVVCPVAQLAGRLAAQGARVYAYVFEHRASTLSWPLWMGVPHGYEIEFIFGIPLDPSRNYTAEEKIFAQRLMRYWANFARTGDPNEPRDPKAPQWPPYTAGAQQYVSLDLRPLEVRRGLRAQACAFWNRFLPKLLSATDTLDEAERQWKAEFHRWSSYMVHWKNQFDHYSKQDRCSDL

Row | SMILES | Potency [1] | Potency [2] | Potency [3] | Potency [4] | Potency [5] | Potency [6] | Potency [7] | Potency [8] | Potency [9]
1 | CNN | inactive | inactive | inactive | inactive | inactive | inactive | inactive | – | –
2 | N#Cc1sc2c(=O)c3ccccc3c(=O)c=2sc1C#N | inactive | 63300 nM (active) | – | 3.99 µM (active) | 3.17 µM (active) | 21.9 µM (active) | 17.8 µM (active) | 35.6 µM (active) | 31.7 µM (active)
3 | CCCCCCCc1ccc(O)cc1 | inactive | inactive | inactive | 20 µM (active) | 35.6 µM (active) | – | inactive | – | 35.6 µM (active)
4 | CCCCCCC[CH2][Sn]([Cl])([Cl])[CH2]CCCCCCC | inactive | inactive | inactive | inactive | – | inactive | inactive | – | –
5 | CC(=O)C(Cl)C(=O)N(C)C (stereo unspecified) | inactive | inactive | inactive | inactive | inactive | inactive | inactive | – | inactive
6 | O=S(=O)(NS(=O)(=O)C(F)(F)F)C(F)(F)F | inactive | inactive | – | 39.8 µM (active) | 6.31 µM (active) | 38.8 µM (active) | – | 0.447 µM (active) | 44.7 µM (active)
7 | CNC(=O)CSP(=O)(OC)OC | inactive | inactive | inactive | inactive | inactive | inactive | inactive | – | –
8 | CC(Cc1ccc(OCC(=O)O)cc1)NCC(O)c1csc(C(F)(F)F)n1 (stereo unspecified) | inactive | inactive | inactive | inactive | inactive | inactive | inactive | – | 35.6 µM (active)
9 | CCN(CC)CCN1C(=O)CN=C(c2ccccc2F)c2cc(Cl)ccc21 | inactive | inactive | inactive | inactive | – | 3.79 µM (active) | – | – | inactive
10 | Nc1ccc(N=Nc2ccccc2)cc1 | inactive | inactive | inactive | 12.6 µM (active) | 12.6 µM (active) | inactive | – | – | 4.61 µM (active)
11 | C=CCBr | inactive | inactive | inactive | – | inactive | inactive | inactive | 33.6 µM (active) | –
12 | CCCN | inactive | inactive | inactive | inactive | inactive | inactive | inactive | – | –
13 | Cc1ccc(C)c2ccccc12 | inactive | inactive | – | inactive | inactive | inactive | inactive | inactive | inactive
14 | O=P(Cl)(Cl)Cl | inactive | inactive | inactive | – | inactive | inactive | inactive | inactive | –
15 | Nc1ccccc1-c1ccccc1 | inactive | inactive | – | 35.4 µM (active) | 31.5 µM (active) | inactive | – | 28.1 µM (active) | 35.4 µM (active)
16 | O=C(Nc1ccc(F)cc1F)c1cccnc1Oc1cccc(C(F)(F)F)c1 | inactive | inactive | inactive | – | – | inactive | inactive | inactive | 7.81 µM (active)
17 | CO/N=C(\C(=O)OC)c1ccccc1CO/N=C(\C)c1cccc(C(F)(F)F)c1 | inactive | inactive | inactive | 3.56 µM (active) | 8.94 µM (active) | inactive | – | – | 17.8 µM (active)
18 | CSC1=N[C@@](C)(c2ccccc2)C(=O)N1Nc1ccccc1 | inactive | inactive | inactive | 1.12 µM (active) | 35.6 µM (active) | inactive | 31.7 µM (active) | – | –
19 | CCC[CH2][Sn]([CH2]CCC)([O]C(C)=O)[O]C(C)=O | inactive | inactive | inactive | inactive | inactive | inactive | inactive | – | inactive
20 | CC1CN1 (stereo unspecified) | inactive | inactive | inactive | – | inactive | inactive | inactive | – | –
21 | O=C(O)CCCCCCNC1c2ccccc2CCc2ccccc21 | inactive | inactive | inactive | inactive | inactive | inactive | inactive | – | inactive
22 | c1csc(-c2ccc(-c3cccs3)s2)c1 | inactive | inactive | inactive | 17.8 µM (active) | 10 µM (active) | inactive | inactive | – | 1.12 µM (active)
23 | CCC1(CC)C(=O)N=C(O)NC1=O | inactive | inactive | – | inactive | inactive | inactive | inactive | inactive | inactive
24 | O=[N+]([O-])c1cc(C(F)(F)F)c(Cl)c([N+](=O)[O-])c1Nc1ncc(C(F)(F)F)cc1Cl | inactive | inactive | inactive | 12.6 µM (active) | 0.564 µM (active) | – | 20 µM (active) | – | 35.6 µM (active)
25 | C=Cc1cccc(CCl)c1 | inactive | inactive | inactive | – | inactive | inactive | inactive | inactive | –

Row | SMILES | Potency [1] | Potency [2] | Potency [3] | Potency [4] | Potency [5] | Potency [6] | Potency [7] | Potency [8] | Potency [9]
26 | CCC(C)Nc1c([N+](=O)[O-])cc(C(C)(C)C)cc1[N+](=O)[O-] (stereo unspecified) | inactive | inactive | inactive | 25.2 µM (active) | 35.6 µM (active) | – | inactive | – | –
27 | c1ccc2nc(N3CCNCC3)ccc2c1 | inactive | inactive | – | inactive | inactive | inactive | – | inactive | 1.23 µM (active)
28 | Clc1cc(Cl)c(-c2cc(Cl)c(Cl)cc2Cl)cc1Cl | inactive | inactive | inactive | – | inactive | inactive | inactive | inactive | –
29 | O=C(Cl)c1ccccc1F | inactive | inactive | inactive | – | – | inactive | inactive | – | –
30 | Nc1nc(N)c(N)c(N)n1 | inactive | inactive | inactive | – | inactive | inactive | inactive | inactive | –
31 | CC(C)c1c(CN(C)C(C)Cc2ccccc2)n(C)n(-c2ccccc2)c1=O (stereo unspecified) | inactive | inactive | inactive | 6.92 µM (active) | 4.36 µM (active) | inactive | 1.74 µM (active) | – | –
32 | CCOP(=S)(NC(C)C)Oc1ccccc1C(=O)OC(C)C (stereo unspecified) | inactive | inactive | inactive | 0.2 µM (active) | 1.42 µM (active) | inactive | 0.71 µM (active) | – | –
33 | CCOP(=O)(OCC)Oc1cc(C)nc(C(C)C)n1 | 5.67 µM (active) | 714 nM (active) | 25.3 µM (active) | – | inactive | inactive | inactive | inactive | –
34 | CCNS(=O)(=O)C(F)(F)C(F)(F)C(F)(F)C(F)(F)C(F)(F)C(F)(F)C(F)(F)C(F)(F)F | inactive | inactive | inactive | – | 1.52 µM (active) | inactive | inactive | – | –
35 | CCC(C)Br (stereo unspecified) | inactive | inactive | inactive | inactive | inactive | inactive | inactive | – | –
36 | CCCCC(CC)COC(=O)c1ccccc1C(=O)OCC(CC)CCCC (stereo unspecified) | inactive | inactive | inactive | 14.2 µM (active) | 9.47 µM (active) | inactive | – | – | 33.6 µM (active)
37 | CN1C2CCC(C)(C)C1CC(OC(=O)C(O)(c1cccs1)c1cccs1)C2 (stereo unspecified) | inactive | inactive | – | inactive | inactive | – | 0.219 µM (active) | 15.5 µM (active) | inactive
38 | COc1cnc(OC)n2nc(NS(=O)(=O)c3c(OCC(F)F)cccc3C(F)(F)F)nc12 | inactive | inactive | – | – | 35.6 µM (active) | inactive | – | inactive | –
39 | CCCCCON=O | inactive | inactive | – | inactive | inactive | inactive | inactive | inactive | –
40 | O.O.O.O=C([O-])[C@H]([O-])[C@@H]([O-])C(=O)[O-].O=C([O-])[C@H]([O-])[C@@H]([O-])C(=O)[O-].[K+].[K+].[Sb+3].[Sb+3] | inactive | inactive | – | – | – | inactive | – | – | –
41 | Oc1ccc(Cl)c(Cl)c1 | inactive | inactive | – | – | inactive | inactive | – | – | 39.3 µM (active)
42 | CC(Cc1ccc2c(c1)OCO2)NO (stereo unspecified) | inactive | inactive | – | 48.6 µM (active) | 34.4 µM (active) | inactive | – | 38.6 µM (active) | –
43 | CCN(CC)C(=O)N[C@@H]1C=C2c3cccc4[nH]cc(c34)C[C@@H]2N(C)C1 | inactive | – | inactive | – | – | – | – | – | –
44 | Fc1ccc(C(OCCN2CCN(CCCc3ccccc3)CC2)c2ccc(F)cc2)cc1 | inactive | inactive | – | – | – | – | inactive | – | –
45 | O=C1C(Cl)=C(Cl)C(=O)C(Cl)=C1Cl | inactive | 35.5 µM (active) and 63.3 µM (active) | – | 7.94 µM (active) and 11.2 µM (active) | 5.01 µM (active) and 8.94 µM (active) | 34.7 µM (active) | 22.4 µM (active) | 31.6 µM (active) and 25.2 µM (active) | 35.6 µM (active)
46 | CCOP(=O)(Sc1ccccc1)Sc1ccccc1 | 17.8 µM (active) | 894 nM (active) | – | 8.94 µM (active) | 28.3 µM (active) | inactive | inactive | 56.4 µM (active) | 10 µM (active)
47 | Oc1cc(Cl)c(Cl)c(Cl)c1Cl | inactive | inactive | – | inactive | – | inactive | inactive | – | 27.6 µM (active)
48 | Cc1ccc2cc3c(ccc4ccccc43)c3c2c1CC3 | inactive | inactive | – | 40 µM (active) | 5.65 µM (active) | inactive | 8.96 µM (active) | inactive | –
49 | CSSC | inactive | inactive | – | 80.6 µM (active) | – | inactive | inactive | inactive | –
